Laboratory results taken from PubChem BioAssay (Tox21).
Inconclusive results are not listed. Values without a mark were called inactive. Calls of active or inactive are those of the source. Unless noted, the call rests on the fitted dose curve; in most records, active means well fitted curve in the direction sought with a large enough effect in the repeat runs; inconclusive means weak or mixed curves; inactive means no such curve, though single readings can be large; an effect the other way counts as inactive or inconclusive.

System: not listed separately
Experiment: qHTS assay to identify small molecule that activate the aryl hydrocarbon receptor (AhR) signaling pathway - cell viability counter screen (AID 743086); further: nearly all actives have a fitted effect of over 45% in size; further: potency means the concentration at half of the fitted maximal effect;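 on viability change, negative = cytotoxic: HepG2 liver cells carrying the AhR DRE luciferase reporter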
Conditions: HepG2-AhR-luc viability, CellTiter-Fluor, 24 h; series mostly up to 70.3 µM; viability change, negative = cytotoxic: at the top concentration
How it was run: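 Cytotoxicity counter screen: CellTiter-Fluor signal (30 min, 37 C) in 4000 HepG2 cells/well carrying the DRE-luciferase reporter, following 24 h compound exposure at 37 C.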
On the % scale 0 is the no-effect control and ±100 the full control effect.

SMILES | viability change, negative = cytotoxic | Potency
O=C(/C=C/c1ccc(O)c(O)c1)O[C@@H]1C[C@](O)(C(=O)O)C[C@@H](O)[C@H]1O | -10.7% [at 95 µM] | –
CCOC(=O)[C@H](CCc1ccccc1)N[C@H]1CCc2ccccc2N(CC(=O)O)C1=O | -27.9% | –
O=C(O)Cc1cc(I)c(Oc2ccc(O)c(I)c2)c(I)c1 | – | inactive
Cc1ncsc1CCO | -6.69% | –
O=C(O)c1cccc(N(Cc2cccnc2)c2ccc(OC(F)F)c(OC(F)F)c2)c1 | -9.53% | –
NC(N)=NN=C(/C=C/c1ccc([N+](=O)[O-])o1)/C=C/c1ccc([N+](=O)[O-])o1 | – | 7.5 µM (active)
CCCCCCc1ccc(N)cc1 | 10.8% | –
COc1ccc([C@@H]2Sc3ccccc3N(CCN(C)C)C(=O)[C@@H]2OC(C)=O)cc1 | 1.68% | –
CCCCCCCCCC=O | 7.35% | –
N=C(N=C(N)N)N1CCOCC1 | 17.2% [at 32.5 µM] | –
CCOc1cc(OCC)c(C(=O)CCC(=O)O)cc1OCC | -9.02% | –
Oc1ccc(O)c2c(O)cccc12 | -21.6% | –
C[C@@H](C1=C(CCN(C)C)Cc2ccccc21)c1ccccn1 | -14.7% | –
Nc1nc(N)c2nc(CNc3ccc(C(=O)N[C@@H](CCC(=O)O)C(=O)O)cc3)cnc2n1 | – | inactive
CC(C(=O)O)c1ccc(-c2ccccc2)c(F)c1 (stereo not drawn) | – | inactive
CCCCCCCCCCCCC(=O)O | 1.17% [at 95 µM] | –
O=C1c2cccc(O)c2C(=O)c2c(O)cc(CO)cc21 | -10.5% | –
NCc1ccccc1 | 2.43% | –
CN(C)CC/C=C1\c2ccccc2COc2ccccc21 | -9.79% | –
C=CC(C)(CCC=C(C)C)OC(=O)c1ccccc1 (stereo not drawn) | -3.31% | –
C=CC(=O)OCC(C)OCC(C)OCC(C)OC(=O)C=C (stereo not drawn) | 5.61% | –

Target: Peroxisome proliferator-activated receptor gamma (Homo sapiens) (UniProt P37231)
Sequence (P37231 whole entry, looked up): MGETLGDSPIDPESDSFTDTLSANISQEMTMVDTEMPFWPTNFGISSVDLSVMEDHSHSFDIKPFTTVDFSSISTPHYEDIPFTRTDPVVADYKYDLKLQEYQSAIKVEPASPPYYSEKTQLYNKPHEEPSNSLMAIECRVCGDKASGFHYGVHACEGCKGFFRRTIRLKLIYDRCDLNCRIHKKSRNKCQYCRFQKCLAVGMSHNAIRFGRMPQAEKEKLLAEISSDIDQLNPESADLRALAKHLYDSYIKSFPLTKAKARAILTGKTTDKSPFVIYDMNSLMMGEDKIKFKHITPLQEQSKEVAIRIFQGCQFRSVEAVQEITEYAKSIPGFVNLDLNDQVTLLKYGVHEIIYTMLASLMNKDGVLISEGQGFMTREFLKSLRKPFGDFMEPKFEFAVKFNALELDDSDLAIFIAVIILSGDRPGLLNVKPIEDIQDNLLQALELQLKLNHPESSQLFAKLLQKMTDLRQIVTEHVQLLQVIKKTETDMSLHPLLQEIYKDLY
Experiment: qHTS assay to identify small molecule agonists of the peroxisome proliferator-activated receptor gamma (PPARg) signaling pathway (AID 743094; active means well fitted activation curve with a large enough effect in the signal ratio in the repeat runs, not every such curve was filed as active; the % refers to the signal ratio)
Conditions: HEK293H PPARg-UAS-bla, beta-lactamase FRET ratio, 17 h; series mostly up to 57 µM; activation: at the top concentration
How it was run: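 Cell-based bla reporter, HEK293H background, PPARg-driven UAS. Pre-incubation 5 h, 37C, 5% CO2. Compound 17 h, 37C. Substrate 1 h RT; fluorescence.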

SMILES | activation | Potency
CC(=O)c1c(C)c([N+](=O)[O-])c(C(C)(C)C)c([N+](=O)[O-])c1C | 7.64% | –
CC(C)NCC(O)c1cc(O)cc(O)c1 (stereo not drawn) | 2.76% | –
Cc1cccc(C(C)(C)C)c1O | 0.636% | –
O=C(Cl)c1ccc([N+](=O)[O-])cc1 | 0.923% | –
CN(C)C/C=C(/c1ccc(Br)cc1)c1cccnc1 | -7.02% | –
CC(C)(C)c1ccc(S)cc1 | -8.39% | –
CCOC(=S)SSC(=S)OCC | – | inactive
CCOc1nc2cccc(C(=O)O)c2n1Cc1ccc(-c2ccccc2-c2nn[nH]n2)cc1 | -0.162% | –
SC1CCCC1 | 2.28% | –
CCN(CC)CCOC(=O)C1(c2ccccc2)CCCC1 | -2.3% | –
CCCCCCCCCCCCCCCBr | -0.055% | –
C1=Cc2ccccc2C1 | 3.84% | –
CCN(CC)CCNC(C(=O)OCCC(C)C)c1ccccc1 (stereo not drawn) | 1.92% | –
CC(C)(C)C1CCCCC1O (stereo not drawn) | 0.576% | –
Cc1ccc(C(=O)C(C)CN2CCCCC2)cc1 (stereo not drawn) | – | inactive
c1ccc(OCc2ccc(CCCN3CCOCC3)cc2)cc1 | -6.23% | –
O=C(C(=O)c1ccc(Br)cc1)c1ccc(Br)cc1 | -2.6% [at 26.2 µM] | –
OCC1CC2CC1C1CCC(CO)C21 (stereo not drawn) | 3.1% | –

Target: Peroxisome proliferator-activated receptor gamma (Homo sapiens) (UniProt P37231)
Experiment: qHTS assay to identify small molecule antagonists of the peroxisome proliferator-activated receptor gamma (PPARg) signaling pathway (AID 743191; calls by dose curve; further: nearly all actives have a fitted effect of over 30% in size)
Conditions: HEK293H PPARg-UAS-bla, beta-lactamase ratio, antagonist, 17 h; series mostly up to 62.6 µM; ratio activity, negative = inhibition: at the top concentration
How it was run: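 Beta-lactamase reporter under UAS control in HEK293H PPARg-bla cells; compound treatment 17 h at 37C. Read-out: fluorescence intensity after 1 h room-temperature incubation with LiveBLAzer B/G FRET substrate.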

SMILES | ratio activity, negative = inhibition
CC(=O)c1c(C)c([N+](=O)[O-])c(C(C)(C)C)c([N+](=O)[O-])c1C | 7.06%
CC(C)NCC(O)c1cc(O)cc(O)c1 (stereo not drawn) | 9.35%
Cc1cccc(C(C)(C)C)c1O | 18.9%
O=C(Cl)c1ccc([N+](=O)[O-])cc1 | 4.85%
CN(C)C/C=C(/c1ccc(Br)cc1)c1cccnc1 | 1.06%
CC(C)(C)c1ccc(S)cc1 | -10.1%
CCOC(=S)SSC(=S)OCC | -0.256%
CCOc1nc2cccc(C(=O)O)c2n1Cc1ccc(-c2ccccc2-c2nn[nH]n2)cc1 | -19.5%
SC1CCCC1 | 0.242%
CCN(CC)CCOC(=O)C1(c2ccccc2)CCCC1 | 4.04%
CCCCCCCCCCCCCCCBr | 9.5%
C1=Cc2ccccc2C1 | -7.24%
CCN(CC)CCNC(C(=O)OCCC(C)C)c1ccccc1 (stereo not drawn) | -4.11%
CC(C)(C)C1CCCCC1O (stereo not drawn) | -1.63%
Cc1ccc(C(=O)C(C)CN2CCCCC2)cc1 (stereo not drawn) | 2.79%
c1ccc(OCc2ccc(CCCN3CCOCC3)cc2)cc1 | 12.6%
O=C(C(=O)c1ccc(Br)cc1)c1ccc(Br)cc1 | -7.35% [at 29.1 µM]
OCC1CC2CC1C1CCC(CO)C21 (stereo not drawn) | -18.4%

System: not listed separately
Experiment: qHTS assay to identify small molecule antagonists of the peroxisome proliferator-activated receptor gamma (PPARg) signaling pathway - cell viability counter screen (AID 743194); further: nearly all actives have a fitted effect of over 55% in size; further: potency means the concentration at half of the fitted maximal effect
Conditions: PPARg-bla HEK293H viability, CellTiter-Glo luminescence, 17 h, co-treated with 50 nM rosiglitazone; series mostly up to 62.6 µM; activity change, negative = cytotoxicity: at the top concentration
How it was run: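 Viability was measured as CellTiter-Glo luminescence in GeneBLAzer PPARg UAS-bla HEK293H cells. These cells had been exposed 17 h at 37 C to compounds together with rosiglitazone at 50 nM final, with the beta-lactamase readout taken in the same wells.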

SMILES | activity change, negative = cytotoxicity | Potency
O=C(/C=C/c1ccc(O)c(O)c1)O[C@@H]1C[C@](O)(C(=O)O)C[C@@H](O)[C@H]1O | 3.65% [at 81.1 µM] | –
CCOC(=O)[C@H](CCc1ccccc1)N[C@H]1CCc2ccccc2N(CC(=O)O)C1=O | -32% | –
O=C(O)Cc1cc(I)c(Oc2ccc(O)c(I)c2)c(I)c1 | – | 24.5 µM (active)
CC(=O)c1c(C)c([N+](=O)[O-])c(C(C)(C)C)c([N+](=O)[O-])c1C | -7.47% | –
CC(C)NCC(O)c1cc(O)cc(O)c1 (stereo not drawn) | 13.5% | –
Cc1cccc(C(C)(C)C)c1O | 5.94% | –
O=C(O)c1cccc(N(Cc2cccnc2)c2ccc(OC(F)F)c(OC(F)F)c2)c1 | 2.98% | –
O=C(Cl)c1ccc([N+](=O)[O-])cc1 | 0.259% | –
NC(N)=NN=C(/C=C/c1ccc([N+](=O)[O-])o1)/C=C/c1ccc([N+](=O)[O-])o1 | – | 2.11 µM (active)
CCCCCCc1ccc(N)cc1 | 3.41% | –
CN(C)C/C=C(/c1ccc(Br)cc1)c1cccnc1 | 13.7% | –
CC(C)(C)c1ccc(S)cc1 | 9.59% | –
COc1ccc([C@@H]2Sc3ccccc3N(CCN(C)C)C(=O)[C@@H]2OC(C)=O)cc1 | 0.312% | –
CCCCCCCCCC=O | 2.38% | –
CCOc1cc(OCC)c(C(=O)CCC(=O)O)cc1OCC | -1.1% | –
Oc1ccc(O)c2c(O)cccc12 | 0.454% | –
CCOC(=S)SSC(=S)OCC | 0.731% | –
CCOc1nc2cccc(C(=O)O)c2n1Cc1ccc(-c2ccccc2-c2nn[nH]n2)cc1 | 4.05% | –

SMILES | activity change, negative = cytotoxicity | Potency
C[C@@H](C1=C(CCN(C)C)Cc2ccccc21)c1ccccn1 | 0.162% | –
SC1CCCC1 | -15.9% | –
CCN(CC)CCOC(=O)C1(c2ccccc2)CCCC1 | 0.764% | –
CC(C(=O)O)c1ccc(-c2ccccc2)c(F)c1 (stereo not drawn) | 1.33% | –
CCCCCCCCCCCCC(=O)O | -17% [at 81.1 µM] | –
CCCCCCCCCCCCCCCBr | -7.24% | –
O=C1c2cccc(O)c2C(=O)c2c(O)cc(CO)cc21 | -0.485% | –
NCc1ccccc1 | 1.98% | –
C1=Cc2ccccc2C1 | 5.17% | –
CN(C)CC/C=C1\c2ccccc2COc2ccccc21 | -10.6% | –
C=CC(C)(CCC=C(C)C)OC(=O)c1ccccc1 (stereo not drawn) | -21.1% | –
CCN(CC)CCNC(C(=O)OCCC(C)C)c1ccccc1 (stereo not drawn) | -4.4% | –
CC(C)(C)C1CCCCC1O (stereo not drawn) | -11.6% | –
Cc1ccc(C(=O)C(C)CN2CCCCC2)cc1 (stereo not drawn) | -9.75% | –
c1ccc(OCc2ccc(CCCN3CCOCC3)cc2)cc1 | 3.17% | –
O=C(C(=O)c1ccc(Br)cc1)c1ccc(Br)cc1 | 15.2% [at 29.1 µM] | –
OCC1CC2CC1C1CCC(CO)C21 (stereo not drawn) | 3.67% | –
C=CC(=O)OCC(C)OCC(C)OCC(C)OC(=O)C=C (stereo not drawn) | -21.8% | –
